Experiments:
Type in all cases: functional
[1] = target: Solute carrier family 2, facilitated glucose transporter member 1 (Homo sapiens) (UniProt P11166); assay: ST_JUDE_LEISH: Cytotoxicity at 2uM final concentration against transgenic Leishmania Mexicana promastigotes LmGLUT1 that are glucose transport deficient and complemented with the human glucose transporter GLUT1. Activity is measured by DNA content using SYBR green in vitro
[2] = target: Hexose transporter 1 (Plasmodium falciparum) (UniProt O97467); assay: ST_JUDE_LEISH: Cytotoxicity at 2uM final concentration against transgenic Leishmania Mexicana promastigotes LmPfHT that are glucose transport deficient and complemented with the Plasmodium falciparum hexose transporter. Activity is measured by DNA content using SYBR green in vitro
[3] = target: Glucose transporter (Leishmania mexicana) (UniProt O61059); assay: ST_JUDE_LEISH: Cytotoxicity at 2uM final concentration against transgenic Leishmania Mexicana promastigotes LmGT2 that are glucose transport deficient and complemented with the L. Mexicana glucose transporter 2. Activity is measured by DNA content using SYBR green in vitro

Sequence of Solute carrier family 2, facilitated glucose transporter member 1 (Homo sapiens) (P11166 whole entry): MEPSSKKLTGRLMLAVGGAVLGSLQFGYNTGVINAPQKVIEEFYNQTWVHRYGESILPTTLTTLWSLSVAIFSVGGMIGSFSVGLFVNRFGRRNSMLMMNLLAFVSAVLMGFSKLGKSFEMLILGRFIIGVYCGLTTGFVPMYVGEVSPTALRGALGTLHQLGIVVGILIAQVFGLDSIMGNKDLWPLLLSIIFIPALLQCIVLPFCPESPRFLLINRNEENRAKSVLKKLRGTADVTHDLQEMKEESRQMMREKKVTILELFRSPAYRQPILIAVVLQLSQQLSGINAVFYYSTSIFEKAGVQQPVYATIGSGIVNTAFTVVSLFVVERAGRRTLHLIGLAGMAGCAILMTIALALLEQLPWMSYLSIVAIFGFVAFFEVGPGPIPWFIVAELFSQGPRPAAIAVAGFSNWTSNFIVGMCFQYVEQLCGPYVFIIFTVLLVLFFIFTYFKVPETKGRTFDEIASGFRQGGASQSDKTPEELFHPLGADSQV

Row | Structure (SMILES) | inhibition [1] [%] | inhibition [2] [%] | inhibition [3] [%]
1 | CN1CCC(NCc2ccc(-c3cccc(-c4nc5ccccc5[nH]4)c3)cc2)CC1 | 1.67 | 2.05 | 1.64
2 | CC1=C(C(=O)OC(C)C)C(c2ccccc2Cl)C2=C(CC(c3ccccc3)CC2=O)N1 (stereo unspecified) | 7.11 | 6.69 | 7.36
3 | O=C(C=CC(=O)N1CCCCC1)NCc1ccccc1 | 2.97 | 3.29 | 2
4 | COc1ccc(-c2ccc(NC(=O)c3ccc(Cl)cc3)cc2)cc1CN(C)CCN(C)C | 9.47 | 4.95 | 2.75
5 | Oc1cc(Nc2ccnc3cc(-c4ccc(CN5CCCCC5)o4)c(Cl)cc23)c(Cl)cc1F | 1.26 | 1.8 | 1.57
6 | Cc1ccc(Nc2nc(N/N=C/c3cccc(O)c3)nc(Nc3ccc([N+](=O)[O-])cc3)n2)cc1C | 3.08 | 3.36 | 2.77
7 | c1ccc(CN2CCC(Nc3ccc(-c4c[nH]nc4-c4ccccn4)nc3)CC2)cc1 | 4.32 | 4.84 | 4.12
8 | CN1CCCN(Cc2ccc(-c3cccc(NC(=O)c4cccc(Cl)c4)c3)cc2)CC1 | 16.5 | 9.2 | 9.24
9 | COc1ccc(OC)c2c1CCN(C)C2Cc1cccc2ccccc12 (stereo unspecified) | 3.52 | 3.87 | 1.61
10 | C[C@H](NC(=O)c1c(CN2CCC(N3CCCCC3=O)CC2)c(-c2cccs2)nc2ccccc12)C1CCCCC1 | 4.3 | 0.29 | 0.41
11 | CC(C)(C)c1ccc(CN2CCC(CNC(=O)c3cc(-c4ccccc4F)cs3)C2)cc1 (stereo unspecified) | -1.08 | -2.3 | 0.9
12 | CC(=O)Nc1ccc(CNCCc2ccc(NC(=O)c3cc(Cl)cc(Cl)c3)cc2)cc1 | -0.73 | 0.23 | -1.09
